{"source": "PubChem BioAssay AID2158", "about": "(National Center for Advancing Translational Sciences (NCATS), 2009)", "note": "Several values for one entry are separate records, joined by “and”; a condition that tells them apart may be missing. Equal entries are not always repeated. Inconclusive results are not listed. A number with no mark means an inactive call. Activity calls are given as the source filed them. The call rests on the fitted dose curve; in most records, active means well fitted inhibition curve with a large enough effect; inconclusive means small, poorly fitted or top-dose-only effect; inactive means no such curve, though single readings can be large or run the other way. Potency means the concentration at half of the fitted maximal effect.", "data": [{"target": "Cruzipain (Trypanosoma cruzi) (UniProt P25779)", "sequence (P25779 123-467 limits assumed)": "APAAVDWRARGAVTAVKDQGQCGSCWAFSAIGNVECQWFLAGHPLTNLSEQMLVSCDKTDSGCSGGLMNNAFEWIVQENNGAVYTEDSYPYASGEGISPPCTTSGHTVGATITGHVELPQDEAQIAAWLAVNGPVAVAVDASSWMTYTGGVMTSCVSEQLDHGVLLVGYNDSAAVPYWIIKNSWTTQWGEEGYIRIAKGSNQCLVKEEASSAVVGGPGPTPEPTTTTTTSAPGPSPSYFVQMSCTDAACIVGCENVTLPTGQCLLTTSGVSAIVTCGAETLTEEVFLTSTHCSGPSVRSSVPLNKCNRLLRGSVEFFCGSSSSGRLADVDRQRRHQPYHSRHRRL", "experiment": "Confirmation qHTS Assay for Inhibitors of Cruzain; further: nearly all actives have a fitted effect of over 40% in size;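 on activity change, negative = inhibition: plate controls were uninhibited enzyme control for no effect and buffer wells lacking enzyme for full effect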", "conditions": "purified cruzain, Z-FR-AMC fluorescence, 0.01% Triton", "how_it_was_run": "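Purified cruzain, 1.5 nM, pre-incubated 15 min at room temperature with compound in 100 mM sodium acetate pH 5.5, 5 mM DTT, 0.01% Triton X-100. Then 2 uM Z-FR-AMC added; AMC fluorescence (ex 360/em 450 nm) increase over 60 s gave reaction progress.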", "values": [{"smiles": "CCOC(=O)c1ccc(N2CSC3=C(C#N)C(c4cccs4)CC(=O)N3C2)cc1", "note": "(stereo not drawn)", "activity change, negative = inhibition": "-9.35%"}, {"smiles": "CCc1ccc(OCCCn2c(CCNC(=O)C3CCCCC3)nc3ccccc32)cc1", "Potency": "1.41 µM (active)"}, {"smiles": "COc1nc(C#N)nc(N2CCCC2)n1", "Potency": "3.98 µM (active)"}, {"smiles": "N#Cc1nc(Nc2ccccc2)nc(NC2CCCCC2)n1", "Potency": "1.41 µM (active)"}, {"smiles": "O=C(NCc1ccco1)c1ccc2nc3sc4c(c3c(=O)n2c1)CCCC4", "Potency": "28.2 µM (active)"}, {"smiles": "N#Cc1nc(NCC2CC2)nc(Nc2ccccc2)n1", "Potency": "0.891 µM (active)"}, {"smiles": "CCc1ccc(OCCCCn2c(CCNC(=O)C3CCCCC3)nc3ccccc32)cc1", "Potency": "1.58 µM (active)"}, {"smiles": "O=C(Cn1cc(CNC(=O)C2CCCCC2)nn1)Nc1cc(C(F)(F)F)ccc1Cl", "activity change, negative = inhibition": "0.597%"}, {"smiles": "COc1cccc(CN2C(=O)c3ccccc3Sc3ccc(C(=O)NCCc4ccc(Cl)cc4)cc32)c1", "activity change, negative = inhibition": "5.18%"}, {"smiles": "O=C(CNC(=O)c1ccccc1)OC(C(=O)Nc1cc([N+](=O)[O-])ccc1F)c1ccccc1", "note": "(stereo not drawn)", "Potency": "12.6 µM (active)"}, {"smiles": "CC1=CC(=NOC(=O)/C=C/c2ccccc2)C=C(C)C1=O", "Potency": "3.98 µM (active)"}, {"smiles": "CCSc1nnc(NC(=O)/C=C/c2ccc3c(c2)OCO3)s1", "activity change, negative = inhibition": "-48.4%"}, {"smiles": "COc1ccc(/C=C/C(=O)Nc2ccc(-n3nncc3-c3ccccc3)cc2)cc1OC", "Potency": "14.1 µM (active)"}, {"smiles": "O=C(Cc1nnc(-c2nc3ccccc3[nH]2)o1)Nc1cc(C(F)(F)F)ccc1Cl", "activity change, negative = inhibition": "-0.284%"}, {"smiles": "O=C(Cc1nnc(-c2cc3ccccc3[nH]2)s1)Nc1cc(C(F)(F)F)ccc1Cl", "activity change, negative = inhibition": "-8.66% and 1.72%"}, {"smiles": "CCN(Cc1ccccc1)c1nc2c(S(=O)(=O)c3ccccc3)nnn2c2ccc(Cl)cc12", "activity change, negative = inhibition": "-6.48%"}, {"smiles": "CCn1cnc2c(Nc3cccc(Cl)c3)nc(C#N)nc21", "Potency": "0.0141 µM (active)"}, {"smiles": "O=C(CNC(=O)c1ccc2ccccc2c1)OC(C(=O)Nc1cc(C(F)(F)F)ccc1Cl)c1ccccc1", "note": "(stereo not drawn)", "Potency": "4.47 µM (active)"}, {"smiles": "CC/C=C1/N=C2C(=O)N(C)C(=O)N=C2N(C)N1", "Potency": "0.631 µM (active)"}, {"smiles": "O=C(O)c1c(Sc2ccccc2)c2cc(Cl)ccc2n1Cc1ccc(Cl)cc1", "Potency": "8.91 µM (active)"}, {"smiles": "CCCCNC(=O)Cn1c(SCc2ccccc2C)nc2ccncc21", "activity change, negative = inhibition": "-24.9%"}, {"smiles": "N#Cc1nc(N2CCCCC2)nc(N2CCOCC2)n1", "Potency": "2.82 µM (active)"}, {"smiles": "O=C(CNC(=O)c1ccc2cc[nH]c2c1)OC(C(=O)Nc1cc(C(F)(F)F)ccc1Cl)c1ccccc1", "note": "(stereo not drawn)", "Potency": "12.6 µM (active)"}, {"smiles": "COc1ccc(-c2cc(C#N)nc(N3CCN(C)CC3)n2)cc1", "activity change, negative = inhibition": "-11.8%"}, {"smiles": "O=C(O)Cc1nnc(-c2cc3ccccc3[nH]2)s1", "activity change, negative = inhibition": "10.6%"}, {"smiles": "NNC(=O)C(C(=O)OCc1ccccc1)c1ccccc1", "note": "(stereo not drawn)", "activity change, negative = inhibition": "-1.2%"}, {"smiles": "CC(=O)c1nnn(-c2nc(C#N)nc(N3CCOCC3)n2)c1C", "activity change, negative = inhibition": "4.76%"}, {"smiles": "N#Cc1nc(NCCCCO)nc(Nc2ccccc2)n1", "Potency": "0.891 µM (active)"}, {"smiles": "O=C(CNC(=O)C(c1ccccc1)c1ccccc1)OCC(=O)c1ccc2ccccc2c1", "activity change, negative = inhibition": "28.2%"}, {"smiles": "Cn1c(C(=O)NCCN2CCCCCC2)cc2c(=O)n(C)c3ccccc3c21", "Potency": "25.1 µM (active)"}, {"smiles": "O=C(Cc1ccccc1)NCC(=O)OCC(=O)c1cccc2ccccc12", "Potency": "25.1 µM (active)"}, {"smiles": "CCC(C(=O)NC1CCCCC1)n1c(SCc2cccc(F)c2)nc2ccncc21", "note": "(stereo not drawn)", "Potency": "6.31 µM (active)"}, {"smiles": "COCC(C)NC(=O)Cn1c(SCc2ccccc2)nc2ccccc21", "note": "(stereo not drawn)", "activity change, negative = inhibition": "-6.96%"}, {"smiles": "COc1ccc(-c2nn3c(-c4cc(-c5ccccc5)n[nH]4)nnc3s2)cc1OC", "activity change, negative = inhibition": "-9.95%"}, {"smiles": "CCOC(=O)CNc1nc(C#N)nc(N2CCOCC2)n1", "Potency": "4.47 µM (active) and 6.31 µM (active)"}, {"smiles": "COc1ccccc1CCNC(=O)CNC(=O)Cc1cccc2ccccc12", "activity change, negative = inhibition": "5.36%"}, {"smiles": "O=C(c1ccc(OCCN2CCCCC2)cc1)c1c(-c2ccc(O)cc2)sc2cc(O)ccc12", "activity change, negative = inhibition": "-21.2%"}, {"smiles": "O=C(CNC(=O)c1ccccc1)NCC(=O)OCC(=O)c1ccc2ccccc2c1", "activity change, negative = inhibition": "21.1%"}]}]}
